# Rows were chosen to be rich in hits. Some 3.5% of all compounds tested hit in one or more screens of this group.
# BoNT-F LC inh – blocks Botulinum neurotoxin F light chain protease; Multiplex microsphere protease cleavage assay, flow cytometry; inhibition, % at 10 µM; 360,000 compounds, 0.22% hits; in the data active = inhibition above about 35%, passing the limit was not always enough; inconclusive = no clear call, values can overlap the other calls; note: plate controls were buffer without enzyme for full effect and enzyme alone for no effect
# Bead autofluor – compound fluorescence in toxin protease inhibitor counterscreen. compound autofluorescence counterscreen, microsphere flow cytometry; hits give high values. fluorescence intensity (concentration not given with the values). 360,000 compounds, 3.1% hits; in the data active = fluorescence intensity above about 16000; inconclusive = no clear call, values can overlap the other calls
# Anthrax LF prot – anthrax lethal factor protease inhibition | multiplex microsphere protease cleavage assay, LF | P15917 | 360,000 compounds, 0.12% hits | AID 588501 | inhibition, % at 10 µM; note: plate controls were buffer without enzyme for full effect and enzyme alone for no effect
# Target sequence (P15917 whole entry, looked up): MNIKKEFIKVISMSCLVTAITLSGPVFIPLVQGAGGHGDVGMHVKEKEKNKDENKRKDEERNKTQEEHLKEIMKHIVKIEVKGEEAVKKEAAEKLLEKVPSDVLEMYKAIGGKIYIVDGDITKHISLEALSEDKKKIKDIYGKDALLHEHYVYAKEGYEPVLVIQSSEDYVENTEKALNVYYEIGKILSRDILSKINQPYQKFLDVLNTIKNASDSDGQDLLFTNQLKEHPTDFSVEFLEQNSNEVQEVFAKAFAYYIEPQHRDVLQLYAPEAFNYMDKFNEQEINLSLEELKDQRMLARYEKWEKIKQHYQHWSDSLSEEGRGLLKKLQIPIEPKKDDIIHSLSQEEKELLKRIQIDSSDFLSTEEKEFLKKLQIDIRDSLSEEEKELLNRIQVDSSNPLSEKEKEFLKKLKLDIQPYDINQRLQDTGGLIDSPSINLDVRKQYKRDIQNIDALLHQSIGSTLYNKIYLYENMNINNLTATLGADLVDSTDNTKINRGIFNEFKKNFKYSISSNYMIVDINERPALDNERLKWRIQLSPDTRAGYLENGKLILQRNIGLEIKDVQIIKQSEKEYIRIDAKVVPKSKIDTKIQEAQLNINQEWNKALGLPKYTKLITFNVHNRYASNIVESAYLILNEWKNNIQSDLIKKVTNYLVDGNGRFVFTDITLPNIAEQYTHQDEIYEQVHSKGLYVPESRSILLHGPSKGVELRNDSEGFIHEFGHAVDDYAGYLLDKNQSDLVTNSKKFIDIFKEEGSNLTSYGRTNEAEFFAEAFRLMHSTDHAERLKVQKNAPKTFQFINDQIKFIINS
# BoNT A protease – BoNT A light chain protease inhibition; 360,000 compounds, 0.17% hits; inhibition, % at 10 µM; multiplex microsphere protease substrate cleavage, flow cytometry; note: plate controls were buffer without enzyme for full effect and enzyme alone for no effect
# Starred values were filed as active, the others as inactive; ? = inconclusive. Cut-off read from the data, not from the text of the source, unless noted: active = inhibition above about 30%; inconclusive = no clear call, values can overlap the other calls; inactive = below that.
SMILES,BoNT-F LC inh,Bead autofluor,Anthrax LF prot,BoNT A protease
COc1ccc(C2=NN(C)C(=NCc3ccccc3)SC2)cc1,-5,24219*,-4,-2
Cc1ccccc1-n1c(O)c(C=Nc2ccc3c(c2)OCO3)c(=O)[nH]c1=O,1,22656*,-2,?
O=C(Nc1cccc(-c2nc3ccccc3s2)c1)c1ccc2c(c1)OCO2,4,9589,-1,2
C[C@@H]1COc2cc(N(C)CCO)ccc2S(=O)(=O)N1,-9,4777,-7,-1
Cc1ccc(S(=O)(=O)Oc2ccccc2[N+](=O)[O-])cc1,0,3721,-2,0
CN(CC(=O)Nc1nc2ccccc2s1)S(=O)(=O)c1ccc(Br)cc1,4,21220*,0,3
O=C(CSc1nc2ccccc2[nH]1)NCCCn1ccnc1,1,16490*,0,1
O=C(Nc1ccc(F)c(Cl)c1)Nc1ccc(Cl)cn1,-7,2545,-2,-1
O=C(O)c1ccc([N+](=O)[O-])c2c1C(=O)c1ccccc1C2=O,?,20562*,-49,?
CCc1cccc(C)c1NC(=O)CSc1n[nH]c(N)n1,-3,3496,5,0
CN1/C(=C/C2CC(=O)NC2=O)C(C)(C)c2ccccc21 (stereo not drawn),4,19664*,2,5
CCc1ccccc1N1CCN(S(=O)(=O)c2cc(OC)ccc2OC)CC1,-2,23647*,-6,?
O=C(CSc1nnc(-c2cccs2)n1-c1ccccc1)N1CCCC1,-3,21472*,-2,-3
Cc1nc(N2CCN(C(=O)c3ccco3)CC2)nc2c1C(=O)CC(C)C2 (stereo not drawn),-4,5418,0,-1
COc1ccccc1N(C(=O)CNC(=O)c1ccco1)C(C(=O)NC1CCCCC1)c1ccncc1 (stereo not drawn),3,4764,-3,1
Cc1ccc(S(=O)(=O)Nc2cccc(-n3cnnn3)c2)cc1C,-2,5748,1,-1
O=C1OCC(Cn2c3ccccc3c3ccccc32)O1 (stereo not drawn),2,23400*,1,1
O=c1[nH]c(NCCO)nc2c1C1(CCCCC1)Cc1ccccc1-2,-16,4790,-2,-1
CCN(c1cccc(C)c1)S(=O)(=O)c1cc2[nH]c(=O)c(=O)[nH]c2cc1C,1,5989,-3,0
O=C(O)Cn1nnc(COc2ccccc2)n1,-9,3640,-7,-5
CCOC(=O)CON1C(=O)c2ccccc2C1=O,-1,2568,0,-1
CC(C)C(CCNC(=O)CN1C(=O)c2ccccc2C1=O)c1ccco1 (stereo not drawn),-3,5593,1,1
CCOc1ccc(CCNC(=O)C2CC(=O)N(Cc3ccc(OC)cc3)C2)cc1OCC (stereo not drawn),2,5507,-2,2
Cc1sc2nc(CN3CCCC3)nc(N3CCN(S(=O)(=O)c4cccs4)CC3)c2c1C,-4,24350*,0,?
COc1ccccc1C(=O)Nc1ccc2c(c1)OCCO2,-4,2748,0,0
SMILES,BoNT-F LC inh,Bead autofluor,Anthrax LF prot,BoNT A protease
Cn1c(Cc2ccccc2)nnc1SCC(=O)c1ccc(Br)s1,-4,23767*,-3,-2
O=C(COC(=O)c1ncc(Cl)c(Cl)c1Cl)Nc1cccnc1Cl,-3,4775,-1,2
COc1ccc(Cn2nnnc2C(c2cc3cccc(C)c3[nH]c2=O)N2CCOCC2)cc1 (stereo not drawn),8,10896,-3,-1
COc1ccc(N2CS(=O)(=O)/C(=C/N(C)C)C2=O)cc1,0,20727*,-3,0
O=C(CSc1nc2ccccc2c(=O)n1NC(=O)c1ccccc1)c1ccc(Cl)cc1,5,19026*,-1,?
Cc1ccc(N(CC(=O)N2CCOCC2)S(C)(=O)=O)cc1C,1,20113*,1,?
CN(CC(=O)Nc1ccccc1Cl)C(=O)C1CSC2(C)CCC(=O)N12 (stereo not drawn),-8,3911,2,0
CCOc1ccc(NC(=O)C2CCN(C(=O)NCc3ccccc3)CC2)cc1,0,22864*,-2,2
CCc1cccc(C)c1NC(=S)NCc1ccc2c(c1)cc(C)n2C,-141,1803,-101,57*
Cc1ccc(CS(=O)Cc2ccc(C(=O)NCc3ccccc3Br)o2)cc1 (stereo not drawn),-5,6028,0,-1
Cc1nc(=O)c(-c2ccccc2)c(C)n1-c1ccc(S(N)(=O)=O)cc1,2,2396,-2,0
COc1ccc(-c2cc(C(=O)N3CCN(c4ccccn4)CC3)c3ccccc3n2)cc1,-6,11887,-1,-1
O=C(c1cccs1)N1CCN(S(=O)(=O)c2ccccc2)CC1,-4,16321*,-2,-1
Cc1ncsc1C(=O)NCc1ccc(N2CCCC2=O)cc1,3,16227*,-2,0
CCc1cn(S(=O)(=O)c2ccccc2OC)nc1N,0,7756,-2,0
O=C(CSc1cc(Cl)ccc1Cl)NCC1CCCO1 (stereo not drawn),0,22708*,-1,1
CC(C)OCCCn1c(=S)[nH]c2ccc(N3CCOCC3)cc2c1=O,-4,20555*,-1,-2
CCOC(=O)c1c(NC(=S)Nc2ccc(OCC)cc2)sc2c1CCN(C)C2,-3,5339,6,6
CCCCCC(=O)N1CCN(CCN=CC2=C(O)CC(c3ccco3)CC2=O)CC1 (stereo not drawn),-4,?,9,0
Cc1ccc(C2CC(=O)Nc3sc(C(N)=O)c(N)c32)cc1 (stereo not drawn),0,21762*,-1,1
CCOC(=O)C1CCN(C(=O)c2ccc3c(c2)OCO3)CC1,2,22950*,-1,2
CC(=O)c1c(C(C)=O)c(C)n(NC(=O)c2ccccc2O)c1C,4,20975*,2,?
CCOC(=O)CC1(NC(=O)C2CCC(=O)N(Cc3ccccc3OC)C2)CCCCC1 (stereo not drawn),3,5979,-4,1
CC(C)N(C(=O)c1ccc(Cc2cn(C)c3ccccc23)nc1)C(C)C,-2,3932,-2,-1
COc1ccccc1C#Cc1cnc2c(c1)C(=O)N([C@H](C)CO)C[C@H](C)[C@@H](CN(C)S(=O)(=O)c1cn(C)cn1)O2,-4,2984,-5,0
COc1ccccc1-c1c(C)oc2cc(OC(=O)c3ccco3)ccc2c1=O,-4,20703*,0,?
CC[n+]1c(/C=C/C=C/N(C(C)=O)c2ccccc2)sc2ccccc21,?,6377,?,?
Cc1ccccc1Cc1c(C)nc2c(C(=O)NCc3ccc4c(c3)OCO4)cnn2c1C,-2,16548*,-4,-1
COc1cc(CNCCO)ccc1OCC(=O)Nc1ccc(Br)cc1,-3,22933*,-1,2
CCOC(=O)Cc1csc(NC(=O)c2c(-c3c(F)cccc3Cl)noc2C)n1,5,21863*,-5,4

# High-throughput results deposited in PubChem by NMMLSC.
